High-throughput results (PubChem)
Shown are actives, neighbours in structure and some others; about 13% of the full set was active somewhere.
A350 autofl: qHTS Assay for Spectroscopic Profiling in A350 Spectral Region; 59,000 compounds, 11% hits; Compound autofluorescence, 340/450 nm, Alexa 350 dye-equivalents; hits give high values; max dye-equivalent concentration, M; in the data active means max dye-equivalent concentration above about 10 nM; inconclusive means mostly about 1.1 nM to 9.6 nM
AID923: qHTS Assay for Allosteric/Competitive Inhibitors of Caspase-1: Spectroscopic Profiling in AFC Spectral Region; AID 923, 2007; 75,000 compounds, 1.1% hits; compound fluorescence, AFC spectral region (405/520 nm); Potency, µM (top dose mostly 57.5 µM), for inactives: at the highest dose fluorescence increase, most hits filed as activators; further: potency means the concentration at half of the fitted maximal effect; 0% is about no effect
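Baseline compound fluorescence (AFC region, 405 nm ex/520 nm em) taken from the intercept of kinetic reads with 50 nM caspase-1 and 5 uM Ac-WEHD-AFC; normalized to an on-plate AFC standard curve; compounds titrated up to 57 uM.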
USP2a inhib: qHTS Assay for Inhibitors of Ubiquitin-specific Protease USP2a | Ubiquitin carboxyl-terminal hydrolase 2 (Homo sapiens), O75604 | USP2a enzymatic assay, qHTS inhibition | Potency, µM (top dose mostly 38.3 µM), inactives show at the highest dose activity change, negative = inhibition, hits mostly inhibitors | 60,000 compounds, 0.1% hits | AID 927, 2007; further: potency means the concentration at half of the fitted maximal effect; nearly all actives have a fitted effect of over 60% in size
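USP2 core (20nM final) preincubated 30 min RT with compound, then Ub-PLA2 20nM and NBD C6-HPC 20uM final added; buffer 20mM Tris-HCl pH 8.0, 2mM CaCl2. Fluorescence Ex 460/Em 535 read at 0 and 2.5 h; normalized to NEM.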
4-MU autofl: qHTS Assay for Spectroscopic Profiling in 4-MU Spectral Region | AID 589, 2007 | max dye-equivalent concentration, M | compound autofluorescence, 340/450 nm, 4-MU equivalents; hits give high values | 59,000 compounds, 11% hits; in the data active means max dye-equivalent concentration above about 10 nM; inconclusive means mostly about 1.1 nM to 9.6 nM
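Compounds in 100 mM Tris, pH 8.0, incubated 15 min at room temperature, then fluorescence read at 340 nm excitation/450 nm emission. Signal converted to 4-MU dye-equivalent concentration using an on-plate six-point 4-MU standard curve.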
HADH2 inhib: qHTS Assay for Inhibitors of HADH2 (Hydroxyacyl-Coenzyme A Dehydrogenase, Type II). AID 886, 2007. Potency, µM (titrated, usually from 57.1 µM), inactives show top-dose activity change, negative = inhibition, hits mostly inhibitors. 73,000 compounds, 3.4% hits. 3-hydroxyacyl-CoA dehydrogenase type-2 (Homo sapiens), Q99714. recombinant HADH2, NADH fluorescence, beta-hydroxybutyryl-CoA; further: potency means the concentration at half of the fitted maximal effect; on the % scale 0 is the no-effect control and ±100 the full control effect; nearly all actives have a fitted effect of over 60% in size
Target sequence (Q99714 whole entry, looked up, one chain of several): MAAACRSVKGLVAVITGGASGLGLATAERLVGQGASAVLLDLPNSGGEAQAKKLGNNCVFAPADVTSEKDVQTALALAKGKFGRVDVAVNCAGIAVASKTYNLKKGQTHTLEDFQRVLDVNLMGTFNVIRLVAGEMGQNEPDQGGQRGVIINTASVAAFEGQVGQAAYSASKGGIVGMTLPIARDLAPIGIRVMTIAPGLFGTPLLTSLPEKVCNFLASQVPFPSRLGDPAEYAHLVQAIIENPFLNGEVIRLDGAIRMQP
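His-tagged recombinant enzyme from E. coli, 20 nM, preincubated 15 min RT with compound; reaction started with 1 mM NAD+ and 90 uM beta-hydroxybutyryl-CoA in 100 mM Tris-HCl pH 9.0. NADH fluorescence (ex 360/em 450) read over 4 min; last-minus-first difference.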
HSD17B inhib: qHTS Assay for Inhibitors of HSD17B4, hydroxysteroid (17-beta) dehydrogenase 4; 75,000 compounds, 7.6% hits; AID 893, 2007; recombinant HSD17B10, NADH fluorescence kinetic; 3-hydroxyacyl-CoA dehydrogenase type-2 (Homo sapiens), Q99714; Potency, µM (series often up to 57.1 µM), for the others: at the highest dose activity change, negative = inhibition, most hits filed as inhibitors;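 further: the protocol describes HADH2 (HSD17B10) and not the HSD17B4 of the title; potency means the concentration at half of the fitted maximal effect; on the % scale 0 is the no-effect control and ±100 the full control effect; nearly all actives have a fitted effect of over 70% in size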
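20 nM HADH2, pH 9.0 Tris/Tween; cpd preinc 15 min RT; start w/ 1 mM NAD+ + 90 uM b-hydroxybutyryl-CoA; kinetic fluor ex360/em450 q30s x 4 min; delta last-first.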
* hit, by the source's call; i = inactive; u = inconclusive; x = not tested or not shown; [ ] = remark or other dose. Unless noted, the call rests on the fitted dose curve; in most records, active means well fitted curve in the direction sought with a large enough effect; inconclusive means small, poorly fitted or top-dose-only effect, or another doubt; inactive means no such curve, though single readings can be large; an effect the other way counts as inactive or inconclusive.

SMILES	A350 autofl	AID923	USP2a inhib	4-MU autofl	HADH2 inhib	HSD17B inhib
COC(=O)c1ccc(C=O)cc1	x	0%	x	x	4%	7%
COC(=O)C1CCC(C)(C(=O)Nc2ccccc2)C1(C)C (configuration not stated)	i	0%	3%	i	-5%	-19%
Nc1nc2n(n1)C(c1ccco1)CC(c1ccc(Cl)cc1)N2 (configuration not stated)	1.2e-08M*	0%	4%	1.2e-08M*	-4%	5%
CC(=O)N1CCC2(CC1)CCN(C(=O)Nc1cccc(F)c1)CC2	1.8e-08M*	0%	11%	1.6e-08M*	0%	-4%
Cc1[nH]nc2c1C(c1cccc(O)c1)C1=C(CC(C)(C)CC1=O)N2 (configuration not stated)	4.4e-07M*	-1%	-6%	3.1e-07M*	u	32µM*
O=C(Nc1cccc2nsnc12)C1CC(=O)N(c2ccccc2)C1 (configuration not stated)	2.1e-08M*	0%	47%	1.8e-08M*	-29%	25µM*
Nc1ccc(N=Nc2c(S(=O)(=O)O)cc3ccccc3c2S(=O)(=O)O)cc1	u	-2%[11.5 µM]	x	u	14%[11.4 µM]	-2%[11.4 µM]
Cc1c(N=C=O)cccc1N=C=O	x	4%	x	x	0%	-3%
Cc1ccc2nc(CSc3nnc(Cc4cccs4)n3C3CCCCC3)cc(=O)n2c1	1.2e-08M*	1%	7%	u	22%	u
CCOC(=O)c1sc2ccc(S(=O)(=O)N3CCOCC3)cc2c1N	3.9e-08M*	0%	3%	3.9e-08M*	-7%	-12%
COc1ccc(-c2cn3cccnc3n2)cc1NC(=O)CC(C)C	1.6e-07M*	2%	6%	1.6e-07M*	-24%	25µM*
COCCNc1ncnc2ccc(-c3ccccc3OC)cc12	i	1%	0%	i	u	25µM*
CCOC(=O)Nc1nnc(-c2cccc(OC)c2)s1	u	-1%	u	1.1e-08M*	32µM*	32µM*
Cc1ccc2[nH]c(=O)c(CN(Cc3ccccc3)Cc3nnnn3C3CCCC3)cc2c1	u	16%	31%	u	-2%	u
COCCNc1ncnc2ccc(-c3ccoc3)cc12	6.2e-08M*	14%	138%	6.1e-08M*	u	32µM*
Nc1ccn([C@@H]2O[C@H](COC(=O)C34CC5CC(CC(C5)C3)C4)[C@@H](O)[C@@H]2O)c(=O)n1	i	1%[11.5 µM]	x	i	2%[11.4 µM]	12%[11.4 µM]
CCC(=O)Nc1ccc2oc(-c3cccc(C)c3)nc2c1	1.3e-08M*	1%	11%	1.5e-08M*	4µM*	3.2µM*
CN(Cc1ccco1)c1ccnc(-c2cccnc2)n1	i	3%	72%	i	-18%	-14%
Cc1ccc2[nH]c(=O)c(CN(Cc3cccs3)Cc3nnnn3Cc3ccccc3)cc2c1	1.2e-08M*	-1%	55%	1.1e-08M*	-5%	u
COC(=O)Nc1nnc(-c2ccccc2Cl)s1	u	-1%	-4%	u	32µM*	32µM*
COc1cccc(-c2nn3c(-c4cccc(C)c4)nnc3s2)c1	i	-1%	u	i	u	2%
CC1CN(S(=O)(=O)c2cccc(C(=O)OCc3cc(=O)oc4cc(O)ccc34)c2)CC(C)O1 (configuration not stated)	4.2e-07M*	9%	30%	2.5e-07M*	i	i
COc1ccc(-c2nnc(-c3cccs3)o2)cc1OC	x	1%	15%	x	10%	32µM*
CCCCc1ccc(NC(=O)COCC)cc1	i	0%	3%	i	4%	-1%
CC(C)Oc1cccc(-n2c(CCc3c[nH]c4ccc(Br)cc34)nc3ccccc3c2=O)c1	x	-2%	x	x	1%	-6%
SMILES	A350 autofl	AID923	USP2a inhib	4-MU autofl	HADH2 inhib	HSD17B inhib
CC(=O)Nc1ccc(S(=O)(=O)Nc2cccc(N(C)S(C)(=O)=O)c2)cc1	9.5e-08M*	-1%	-2%	8e-08M*	-10%	-14%
O=C(Nc1nc2ccccc2n1Cc1ccccc1)c1ccco1	u	1%	-11%	i	-24%	-89%
CCCCCC[C@@H]([C@H](C)O)n1cnc2c(N)ncnc21	u	-2%	0%	1e-08M*	9%	-5%
Cc1ccc(C2CC(c3cccs3)n3nc(N)nc3N2)cc1 (configuration not stated)	2.5e-08M*	x	x	2.2e-08M*	x	x
COc1ccc(-c2nn(C)c(=O)c3ccccc23)cc1CNC(=O)c1ccco1	i	0%	39%	i	-22%	32µM*
N=c1c2c(-c3ccccc3)c(-c3ccccc3)oc2ncn1CCN1CCOCC1	u	2%	50%	u	9%	u
CC(C)C[C@@H](CC(=O)N[C@@H](CCC(=O)O)CC(=O)O)NC(=O)[C@@H]1CNCC[C@H]1NC(=O)C[C@H](CCCN)NC(=O)C[C@H](Cc1ccccc1)NC(=O)[C@@H]1CNCC[C@H]1N	x	x	x	x	15%	x
COCc1cc(C)nc(Nc2ccccc2C)c1C#N	u	1%	1%	u	u	15%
CN(CCOc1ccc(Cl)cc1)c1ccc(S(=O)(=O)N2CCCCC2)cn1	i	0%	-4%	i	-17%	32µM*
N#CCCn1c(=O)c(CCc2ccccc2)nc2cnc(Oc3cccc(Cl)c3)nc21	i	6%	40%	i	44%	-1%
CCOC(=O)c1sc2ccc(S(=O)(=O)N3CCCCC3)cc2c1N	6.2e-08M*	0%	17%	4.2e-08M*	8%	u
CCOC(=O)c1[nH]c2c(c1C)C(=O)CC(c1ccco1)C2 (configuration not stated)	x	-2%	x	x	u	25µM*
COC(=O)c1[nH]c2ccc(Cl)cc2c1NC(=O)C1CC1	1.4e-08M*	x	x	1.2e-08M*	x	x
O=c1c(-c2ccccc2)c(O)nc2ccccn12	1.9e-08M*	5%	3%	1.4e-08M*	-6%	-24%
C=C1CCC(O)C/C1=C\C=C1/CCCC2(C)C1CCC2C(C)/C=C/C(C)C(C)C (configuration not stated)	x	-4%	x	x	x	4%
CCc1nnc(NC(=O)CSc2nnc(-c3ccccc3OC)n2-c2ccccc2)s1	i	-1%	19%	i	-9%	-4%
N#Cc1c(-c2cccs2)cc(-c2cccnc2)nc1N	1.5e-06M*	13%	0%	1.3e-06M*	13µM*	32µM*
CO[C@@H]1COC(=O)[C@H](CCSC)NC(=O)C/C=C\[C@@H](C)COC(=O)[C@@H]2CCCN2C(=O)C/C=C\[C@H]1C	x	6%[11.5 µM]	x	x	8%[11.4 µM]	1%[11.4 µM]
CC(=O)NCCN=Cc1sc2ccccc2c1O	x	7%	x	x	32µM*	-1%
OCCN(CO)CO	i	2%[11.5 µM]	x	i	-5%[11.4 µM]	5%[11.4 µM]
c1ccc(CCn2nnnc2CN2CCc3ccccc32)cc1	i	0%	x	i	-14%	5%
